Records with an inconclusive call do not appear. Activity calls are given as the source filed them. Calls come from the whole dose curve; as a rule, active = well fitted curve in the direction sought with a large enough effect; inconclusive = small, poorly fitted or top-dose-only effect, or another doubt; inactive = no such curve, though single readings can be large; an effect the other way counts as inactive or inconclusive.
Assays:
[1] = Quantitative High-Throughput drug screen in 47 multiple myeloma cell lines against the NCATS MIPE library collection: Karpas417_ECACC cell viability assay (AID 1918961); settings: Karpas417 myeloma viability, CellTiter-Glo ATP luminescence, 48 h; viability (% of DMSO): at 45.8 µM (top of the series)
Summary of the method: (§1)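 CellTiter-Glo ATP luminescence gave viability after 48 h compound treatment at 37C of 500 multiple myeloma cells per well. Normalisation used DMSO-only wells as 100% and media-only wells as 0% viability; primary qHTS of approved and investigational drugs.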

[2] = Quantitative High-Throughput drug screen in 47 multiple myeloma cell lines against the NCATS MIPE library collection: KHM11_PLB cell viability assay (AID 1918962); note: nearly all actives have a fitted effect of over 35% in size
Summary of the method: (§2)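 Myeloma cells (500 per well) were exposed to MIPE 4.0 compounds by pin transfer and incubated 48 hours at 37C, 5% CO2. Viability was read as ATP by CellTiter-Glo luminescence, normalised to DMSO (100%) and media-only (0%) wells.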

[3] = Quantitative High-Throughput drug screen in 47 multiple myeloma cell lines against the NCATS MIPE library collection: JIM3_ECACC cell viability assay (AID 1918963; note: nearly all actives have a fitted effect of over 35% in size)
Summary of the method: as §2

[4] = Quantitative High-Throughput drug screen in 47 multiple myeloma cell lines against the NCATS MIPE library collection: JIM1_ECACC cell viability assay (AID 1918964)
Summary of the method: (§3)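 Luminescent ATP measurement with CellTiter-Glo gives viability, scaled between DMSO-only wells (100%) and media-only wells (0%). Cells, 500 per well, faced library compounds for 48 hours at 37C.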

[5] = Quantitative High-Throughput drug screen in 47 multiple myeloma cell lines against the NCATS MIPE library collection: INA6_PLB cell viability assay (AID 1918965; note: nearly all actives have a fitted effect of over 55% in size)
Summary of the method: as §1

[6] = Quantitative High-Throughput drug screen in 47 multiple myeloma cell lines against the NCATS MIPE library collection: JJN3_DSMZ cell viability assay (AID 1918966; note: nearly all actives have a fitted effect of over 50% in size)
Summary of the method: as §3

[7] = Quantitative High-Throughput drug screen in 47 multiple myeloma cell lines against the NCATS MIPE library collection: H1112_PLB cell viability assay (AID 1918967; note: nearly all actives have a fitted effect of over 30% in size)
Summary of the method: as §3

[8] = Quantitative High-Throughput drug screen in 47 multiple myeloma cell lines against the NCATS MIPE library collection: Karpas25_ECACC cell viability assay (AID 1918968; note: nearly all actives have a fitted effect of over 35% in size)
Summary of the method: as §3

[9] = Quantitative High-Throughput drug screen in 47 multiple myeloma cell lines against the NCATS MIPE library collection: KMS27_JCRB cell viability assay (AID 1918970); settings: KMS27 myeloma cells, CellTiter-Glo ATP viability, 48 h; viability (% of DMSO): at 45.8 µM (top of the series); note: nearly all actives have a fitted effect of over 30% in size
Summary of the method: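 Each line is seeded at 500 cells per well and treated with library compounds for 48 hours under 37 °C, 5% CO2. CellTiter-Glo is then added for 5 min at room temperature before median relative luminescence is recorded.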

[10] = Quantitative High-Throughput drug screen in 47 multiple myeloma cell lines against the NCATS MIPE library collection: KMS12BM_JCRB cell viability assay (AID 1918971); note: nearly all actives have a fitted effect of over 35% in size
Summary of the method: (§4)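 Relative luminescence from CellTiter-Glo served as the viability signal, referenced to DMSO-treated (100%) and cell-free medium (0%) controls. Treatment lasted 48 hours at 37C with 500 cells per well.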

[11] = Quantitative High-Throughput drug screen in 47 multiple myeloma cell lines against the NCATS MIPE library collection: KMS12PE_JCRB cell viability assay (AID 1918972); note: nearly all actives have a fitted effect of over 30% in size
Summary of the method: as §1

[12] = Quantitative High-Throughput drug screen in 47 multiple myeloma cell lines against the NCATS MIPE library collection: KMS20_JCRB cell viability assay (AID 1918973); note: nearly all actives have a fitted effect of over 45% in size
Summary of the method: as §3

[13] = Quantitative High-Throughput drug screen in 47 multiple myeloma cell lines against the NCATS MIPE library collection: KMS26_JCRB cell viability assay (AID 1918975); note: nearly all actives have a fitted effect of over 45% in size
Summary of the method: as §4

[14] = Quantitative High-Throughput drug screen in 47 multiple myeloma cell lines against the NCATS MIPE library collection: MMM1_PLB cell viability assay (AID 1918976); note: nearly all actives have a fitted effect of over 35% in size
Summary of the method: (§5)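 ATP-based CellTiter-Glo luminescence after 48 h drug exposure (37 °C, 5% CO2) of 500 myeloma cells per well. DMSO-only wells set 100% viability, media-only wells 0%; MIPE 4.0 library added by pin tool.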

[15] = Quantitative High-Throughput drug screen in 47 multiple myeloma cell lines against the NCATS MIPE library collection: MOLP8_DSMZ cell viability assay (AID 1918977); note: nearly all actives have a fitted effect of over 45% in size
Summary of the method: as §5

[16] = Quantitative High-Throughput drug screen in 47 multiple myeloma cell lines against the NCATS MIPE library collection: NCIH929_DSMZ cell viability assay (AID 1918978); note: nearly all actives have a fitted effect of over 35% in size
Summary of the method: as §5

[17] = Quantitative High-Throughput drug screen in 47 multiple myeloma cell lines against the NCATS MIPE library collection: OCIMY1_PLB cell viability assay (AID 1918979); note: nearly all actives have a fitted effect of over 35% in size
Summary of the method: as §5

[18] = Quantitative High-Throughput drug screen in 47 multiple myeloma cell lines against the NCATS MIPE library collection: MM1S_ATCC cell viability assay (AID 1918980); note: nearly all actives have a fitted effect of over 45% in size
Summary of the method: as §5

[19] = Quantitative High-Throughput drug screen in 47 multiple myeloma cell lines against the NCATS MIPE library collection: MM1R_ATCC cell viability assay (AID 1918981); note: nearly all actives have a fitted effect of over 35% in size
Summary of the method: as §5

[20] = Quantitative High-Throughput drug screen in 47 multiple myeloma cell lines against the NCATS MIPE library collection: KMS21BM_JCRB cell viability assay (AID 1918974); settings: ATP luminescence, 48 h; viability: at 45.8 µM (top of the series)
Summary of the method: as §3

Measured: Potency
Potency is the fitted concentration of half-maximal effect.

CC(C=CC(=O)NO)=C[C@@H](C)C(=O)c1ccc(N(C)C)cc1
active: [1] 105 nM | [2] 372 nM | [3] 743 nM | [4] 296 nM | [5] 83.3 nM | [6] 187 nM | [7] 372 nM | [8] 264 nM | [9] 264 nM | [10] 264 nM | [11] 235 nM | [12] 148 nM | [13] 264 nM | [14] 187 nM | [15] 93.5 nM | [16] 296 nM | [17] 372 nM | [18] 187 nM | [19] 132 nM

C=CCNc1c(O)cc2c(O)c1C[C@@H](C)C[C@H](OC)[C@@H](O)[C@@H](C)C=C(C)[C@H](OC(N)=O)[C@@H](OC)C=CC=C(C)C(=O)N2
active: [1] 74.3 nM | [2] 264 nM | [3] 590 nM | [4] 209 nM | [5] 187 nM | [6] 296 nM | [7] 1050 nM | [8] 469 nM | [9] 148 nM | [11] 105 nM | [12] 372 nM | [13] 1320 nM | [14] 8330 nM | [15] 332 nM | [16] 418 nM | [17] 1480 nM | [18] 1180 nM | [19] 526 nM

COc1cccc2c1C(=O)c1c(O)c3c(c(O)c1C2=O)C[C@@](O)(C(=O)CO)C[C@H]3O[C@H]1C[C@H](N)[C@H](O)[C@H](C)O1
active: [1] 1320 nM | [2] 332 nM | [3] 332 nM | [4] 1050 nM | [5] 118 nM | [6] 132 nM | [7] 372 nM | [8] 118 nM | [9] 743 nM | [10] 166 nM | [11] 1480 nM | [12] 52.6 nM | [13] 296 nM | [14] 148 nM | [15] 187 nM | [16] 93.5 nM | [17] 296 nM | [18] 20.9 nM | [19] 20.9 nM

NC(=O)N1CCC(CC(=O)N2CCC([C@H]3c4ncc(Br)cc4CCc4cc(Cl)cc(Br)c43)CC2)CC1
active: [1] 10500 nM | [2] 37.2 nM | [3] 18700 nM | [4] 5900 nM | [5] 7430 nM | [6] 16600 nM | [8] 14800 nM | [10] 18700 nM | [11] 11800 nM | [20] 13200 nM | [13] 20900 nM | [14] 16600 nM | [17] 20900 nM | [18] 16600 nM | [19] 20900 nM

Cc1cnc(Nc2ccc(N3CCN(C)CC3)cc2)nc1Nc1cccc(S(=O)(=O)NC(C)(C)C)c1
active: [1] 372 nM | [2] 1870 nM | [3] 3720 nM | [4] 662 nM | [5] 418 nM | [6] 2960 nM | [7] 5900 nM | [8] 1660 nM | [10] 2640 nM | [11] 1660 nM | [12] 7430 nM | [20] 148 nM | [13] 6620 nM | [14] 2960 nM | [15] 2090 nM | [16] 2350 nM | [18] 3320 nM | [19] 5260 nM

CN[C@H]1[C@@H](O)[C@@H]2O[C@@H]3O[C@H](C)CC(=O)[C@]3(O)O[C@@H]2[C@@H](NC)[C@H]1O
active: [1] 469 nM | [2] 8330 nM | [3] 5260 nM | [4] 662 nM | [5] 2960 nM | [6] 105 nM | [7] 2640 nM | [8] 74.3 nM | [9] 332 nM | [10] 9350 nM | [11] 833 nM | [20] 418 nM | [13] 1660 nM | [14] 1660 nM | [15] 11800 nM | [16] 935 nM | [17] 8330 nM | [18] 209 nM | [19] 1180 nM

CN(C)c1ccc(C(=O)NCCCCCCC(=O)NO)cc1
active: [1] 132 nM | [2] 1660 nM | [3] 2960 nM | [4] 93.5 nM | [5] 166 nM | [6] 1050 nM | [7] 1870 nM | [8] 469 nM | [9] 66.2 nM | [10] 235 nM | [11] 93.5 nM | [13] 2960 nM | [15] 743 nM | [16] 833 nM | [17] 1870 nM | [18] 833 nM | [19] 590 nM

CCN(CC)CCNC(=O)c1c(C)[nH]c(C=C2C(=O)Nc3ccc(F)cc32)c1C
active: [1] 136 nM | [2] 1080 nM | [3] 2150 nM | [4] 481 nM | [5] 1210 nM | [6] 6050 nM | [7] 6790 nM | [8] 1360 nM | [9] 1360 nM | [11] 1360 nM | [12] 855 nM | [20] 762 nM | [13] 17100 nM | [14] 6790 nM | [16] 960 nM | [17] 13600 nM | [18] 4810 nM | [19] 3030 nM

Source: PubChem BioAssay (NCATS)
